Source: paper PMC7883291

Key:
Assay in all cases: cross-link between two proteins; cross-linking mass spectrometry
[1] = target: Cytochrome b-c1 complex subunit 2, mitochondrial (UniProt P23004)
[2] = target: NADH dehydrogenase [ubiquinone] 1 alpha subcomplex subunit 1 (UniProt Q02377)
[3] = target: NADH dehydrogenase [ubiquinone] 1 alpha subcomplex subunit 13 (UniProt Q95KV7)
[4] = target: NADH dehydrogenase [ubiquinone] 1 alpha subcomplex subunit 7 (UniProt Q05752)
[5] = target: NADH dehydrogenase [ubiquinone] 1 beta subcomplex subunit 11, mitochondrial (UniProt Q8HXG5)
[6] = target: NADH dehydrogenase [ubiquinone] 1 beta subcomplex subunit 4 (UniProt P48305)
[7] = target: NADH dehydrogenase [ubiquinone] iron-sulfur protein 4, mitochondrial (UniProt Q02375)
Sequence of NADH dehydrogenase [ubiquinone] iron-sulfur protein 4, mitochondrial (Q02375 whole entry): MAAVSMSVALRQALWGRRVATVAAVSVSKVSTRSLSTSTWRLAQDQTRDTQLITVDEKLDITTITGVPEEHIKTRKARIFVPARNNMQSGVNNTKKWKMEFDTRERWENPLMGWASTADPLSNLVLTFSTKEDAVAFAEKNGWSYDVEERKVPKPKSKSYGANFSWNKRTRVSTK

Sequence of NADH dehydrogenase [ubiquinone] 1 beta subcomplex subunit 11, mitochondrial (Q8HXG5 whole entry, one chain of several): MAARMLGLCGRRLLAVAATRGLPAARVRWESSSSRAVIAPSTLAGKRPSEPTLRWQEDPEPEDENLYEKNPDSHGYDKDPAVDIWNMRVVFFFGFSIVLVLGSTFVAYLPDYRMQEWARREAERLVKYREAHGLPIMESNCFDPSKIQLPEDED
Sequence of Cytochrome b-c1 complex subunit 2, mitochondrial (P23004 whole entry, one chain of several): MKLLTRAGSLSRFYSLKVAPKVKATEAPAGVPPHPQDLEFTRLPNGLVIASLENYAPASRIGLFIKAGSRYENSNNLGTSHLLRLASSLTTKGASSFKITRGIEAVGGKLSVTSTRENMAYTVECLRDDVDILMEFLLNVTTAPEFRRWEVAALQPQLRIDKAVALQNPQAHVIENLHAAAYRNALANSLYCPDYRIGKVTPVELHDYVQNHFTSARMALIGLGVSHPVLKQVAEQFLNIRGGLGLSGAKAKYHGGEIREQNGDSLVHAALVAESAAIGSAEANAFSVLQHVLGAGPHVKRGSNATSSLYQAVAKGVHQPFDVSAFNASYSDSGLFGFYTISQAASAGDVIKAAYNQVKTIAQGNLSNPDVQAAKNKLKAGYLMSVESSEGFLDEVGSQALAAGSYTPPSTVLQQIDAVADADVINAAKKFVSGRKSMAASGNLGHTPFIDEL
Sequence of NADH dehydrogenase [ubiquinone] 1 beta subcomplex subunit 4 (P48305 whole entry, one chain of several): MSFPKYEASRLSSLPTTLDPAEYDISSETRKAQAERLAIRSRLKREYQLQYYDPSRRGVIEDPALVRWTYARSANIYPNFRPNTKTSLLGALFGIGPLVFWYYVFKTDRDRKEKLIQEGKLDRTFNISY
Sequence of NADH dehydrogenase [ubiquinone] 1 alpha subcomplex subunit 6, Q02366 (Q02366 whole entry, one chain of several): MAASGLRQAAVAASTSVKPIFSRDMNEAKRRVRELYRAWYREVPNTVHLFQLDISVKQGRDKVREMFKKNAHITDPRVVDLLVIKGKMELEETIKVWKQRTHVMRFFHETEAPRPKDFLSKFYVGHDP
Sequence of NADH dehydrogenase [ubiquinone] 1 alpha subcomplex subunit 7 (Q05752 whole entry, one chain of several): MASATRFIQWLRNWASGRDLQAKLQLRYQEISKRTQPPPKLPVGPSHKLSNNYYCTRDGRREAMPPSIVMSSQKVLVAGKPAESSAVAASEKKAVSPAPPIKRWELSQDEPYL
Sequence of NADH dehydrogenase [ubiquinone] 1 alpha subcomplex subunit 13 (Q95KV7 whole entry, one chain of several): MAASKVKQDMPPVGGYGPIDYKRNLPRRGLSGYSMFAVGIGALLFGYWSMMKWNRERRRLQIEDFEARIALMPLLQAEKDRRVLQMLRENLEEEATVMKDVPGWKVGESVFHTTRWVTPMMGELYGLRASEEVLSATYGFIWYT
Sequence of NADH dehydrogenase [ubiquinone] 1 alpha subcomplex subunit 1 (Q02377 whole entry, one chain of several): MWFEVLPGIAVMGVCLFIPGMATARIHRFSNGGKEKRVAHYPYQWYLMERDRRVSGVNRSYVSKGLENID

Substance: Cytochrome c1, heme protein, mitochondrial, P00125
- listed as a hit [1]: yes

Substance: Cytochrome b-c1 complex subunit 7, P00129
- listed as a hit [1]: yes

Substance: NADH dehydrogenase [ubiquinone] 1 alpha subcomplex subunit 8, P42029
- listed as a hit [2]: yes

Substance: NADH dehydrogenase [ubiquinone] iron-sulfur protein 5, Q02379
- listed as a hit [3]: yes

Substance: NADH dehydrogenase [ubiquinone] 1 alpha subcomplex subunit 5, P23935
- listed as a hit [4]: yes

Substance: NADH dehydrogenase [ubiquinone] 1 beta subcomplex subunit 8, mitochondrial, Q02372
- listed as a hit [5]: yes

Substance: NADH dehydrogenase [ubiquinone] 1 beta subcomplex subunit 9, Q02369
- listed as a hit [5]: yes

Substance: Cytochrome b-c1 complex subunit 1, mitochondrial, P31800
- listed as a hit [6]: yes

Substance: NADH dehydrogenase [ubiquinone] 1 alpha subcomplex subunit 6, Q02366
- listed as a hit [7]: yes

Substance: NADH dehydrogenase [ubiquinone] iron-sulfur protein 3, mitochondrial, P23709
- listed as a hit [7]: yes
